Measurements published in PubChem BioAssay AID651636 (Sanford-Burnham Center for Chemical Genomics, 2012).
Hit rate of the full screen: of about 360,000 compounds, about 3,000 (0.83%) were called active. The sample holds actives, similar compounds and a random draw of the others, so the mix is not that of the screen. Values without a mark were called inactive. Cut-off read from the data, not from the text of the source: active = inhibition above about 38%; inactive = the rest.

biological target: G-protein coupled receptor 183 (Homo sapiens) (UniProt P32249); assay: EBI2 receptor antagonists, beta-arrestin recruitment, primary screen, cell-based, luminescence, 7a,25-OHC stimulation, uHTS (AID 651636); settings: 7a,25-OHC stimulated, at 5 µM, stronger effect = higher value;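 note: enzyme fragment complementation signal reports receptor beta-arrestin coupling in cells; 0% = agonist plus DMSO wells and 100% = wells without agonist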
Sequence (P32249 whole entry, looked up, the tested form may be a part): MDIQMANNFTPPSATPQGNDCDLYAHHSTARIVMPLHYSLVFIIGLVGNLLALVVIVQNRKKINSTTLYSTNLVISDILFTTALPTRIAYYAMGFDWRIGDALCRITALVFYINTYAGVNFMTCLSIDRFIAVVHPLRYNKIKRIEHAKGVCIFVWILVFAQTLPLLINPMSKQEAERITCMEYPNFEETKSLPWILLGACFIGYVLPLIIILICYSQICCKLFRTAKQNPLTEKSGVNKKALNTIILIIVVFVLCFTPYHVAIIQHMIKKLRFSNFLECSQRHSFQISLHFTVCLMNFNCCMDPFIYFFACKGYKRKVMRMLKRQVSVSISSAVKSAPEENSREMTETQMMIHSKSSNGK

SMILES | inhibition
COc1ccc(S(=O)(=O)NCC(=O)NCc2cc(=O)n(C)c(=O)n2C)cc1F | 2.08%
COc1ccc(Br)cc1CN(C)C(=O)C1CC(=O)N(C2CCCC2)C1 (stereo unspecified) | 7.14%
O=C(c1ccc(Cl)nc1)N1CCN(S(=O)(=O)c2ccc3c(c2)OCCO3)CC1 | 17.6%
CCCC1CCC(=NNC(=S)NCCc2ccccc2)CC1 (stereo unspecified) | 66.9% (active)
N#CC(=C1SC=CS1)c1nc(-c2ccccc2)cs1 | -66.2%
O=C(NCc1ccc(Cl)cc1)c1cc(=O)nc2sc(-c3ccccc3)nn12 | 49.6% (active)
CN1CCCN(S(=O)(=O)c2ccc3c(c2)OCCO3)CC1 | -1.61%
O=C(CC(c1ccccc1)c1ccccc1)NCC(O)c1ccc([N+](=O)[O-])cc1 (stereo unspecified) | 68.3% (active)
CCOC(=O)[C@]12CCCC=C1N(CCC1=CCCCC1)C(=O)[C@H](CC(=O)N1CCSCC1)C2 | 7.49%
CCN1CCN(C(=O)CSc2ccc(C)cc2)CC1 | 70.3% (active)
Cc1ccc(S(=O)(=O)N2[C@@H](Cc3ccccc3)CO[C@H]2CC(=O)OCc2ccccc2)cc1 | 23%
O=C(NCCS(=O)(=O)N1CCN(c2ccccc2)CC1)c1cc(=O)c2ccccc2o1 | 5.68%
CCCCn1nnnc1C(c1ccccc1)N1CCN(c2ccccc2OC)CC1 (stereo unspecified) | 1.91%
CCCCn1nnnc1C(c1cccc(OC)c1OC)N1CCN(C/C=C/c2ccccc2)CC1 (stereo unspecified) | 24.9%
O=C(CC1SC(N2CCCC2)=NC1=O)Nc1ccc(C(=O)NCCc2ccc(F)cc2)cc1 (stereo unspecified) | -2.4%
CC1CCc2sc3nc(N4CCN(CCO)CC4)n4ncnc4c3c2C1 (stereo unspecified) | 61.6% (active)
O=S(=O)(NCCOc1cccc2cccnc12)c1ccc(F)cc1 | 0.785%
Cc1cc(OCC(=O)N2CCN(c3ncccn3)CC2)ccc1Cl | 86.6% (active)
CCN(C(=O)CSc1ncnc2sccc12)c1c(N)n(Cc2ccccc2)c(=O)[nH]c1=O | -7.44%
O=C(O)C1C2C=CC(C2)C1C(=O)NCc1ccccc1 (stereo unspecified) | -5.43%
CCc1nc2c(OCc3ccc(Cl)cc3Cl)cccn2c1N(C)C(=O)C(C)C | 36.4%
O=C(CSc1ccc(Cl)cc1)NC1CC1 | -0.473%

SMILES | inhibition
O=C(CCNS(=O)(=O)c1ccccc1)NCCCc1ccccc1 | -0.453%
Cc1ccc(-c2nn(-c3ccccc3)cc2/C=C/C(=O)Nc2cccc(S(N)(=O)=O)c2)cc1 | 41.1% (active)
O=S1(=O)CC(N2CCN(CCO)CC2)CN1Cc1cn(Cc2cccc(Cl)c2)nn1 (stereo unspecified) | -6.79%
Brc1ccc(/C=N/N2CCN(C3c4ccccc4-c4ccccc43)CC2)s1 | 6.47%
COc1ccc(NC(=O)CSc2ncnc3[nH]ncc23)cc1 | -1.87%
N#Cc1ncc(C(F)(F)F)cc1Oc1cccnc1 | -11%
O=C(O/N=C(/c1ccccc1)c1ccncc1)c1ccccc1[N+](=O)[O-] | -3.57%
COC(=O)[C@]12CCCCC=C1N(Cc1ccc3c(c1)OCO3)C(=O)[C@H](CC(=O)NCc1cccs1)C2 | 0.7%
CSCCC(NC(=O)COc1ccccc1)C(=O)N1CCN(c2cccc(C(F)(F)F)c2)CC1 (stereo unspecified) | 26.3%
O=C(c1cc2ccccc2o1)N1CCN(S(=O)(=O)c2ccc(Cl)s2)CC1 | 91.3% (active)
O=C(c1ccc(OC2CCN(C(=O)c3cccnc3)CC2)cc1)N1CCCCCC1 | -4.37%
CCOC(=O)C(C)Oc1cccc2c(=O)n(CC(=O)N3CCc4ccccc43)ccc12 (stereo unspecified) | 11.2%
CC(Sc1ccccc1F)C(=O)Nc1cccc(S(=O)(=O)N2CCOCC2)c1 (stereo unspecified) | 7.64%
O=C(CN1CCOCC1)Nc1c2c(nc3c1CCC3)CCC2 | 7.47%
c1ccc(CN2CCC(N=C3NN=C(c4ccc5c(c4)OCCO5)CS3)CC2)cc1 | 6.66%
COc1ccc(-n2cc(-c3ccccc3)c3c(=S)nc[nH]c32)cc1 | 14.3%
CCCCC(=O)N(C)c1c(CC)nc2c(OCc3ccc(Cl)cc3Cl)cccn12 | 42.4% (active)
Cc1cc(OCCOc2cccc3cccnc23)c(C)cc1Cl | 46.6% (active)
Cc1nc(NC(=O)C2CCCCC2)sc1C | -5.16%
COC(=O)c1ccc(/C=N/N2C(C)CCCC2C)cc1 (stereo unspecified) | -2.67%
CS(=O)(=O)N(CC(=O)N1CCN(c2ccc(F)cc2)CC1)C1CCCCC1 | -6.78%
Cc1cc(S(=O)(=O)N2CCOCC2)ccc1OCC(=O)N1CCOCC1 | -8.03%

SMILES | inhibition
COc1ccc(-c2nc(N)ncc2-c2ccc(Cl)cc2)c(O)c1 | 88.2% (active)
Cc1cccc(OCCC(=O)OCc2csc(CC(=O)Nc3ccccc3C)n2)c1 | -1.51%
C=CCOc1ccc(/C=C/C(=O)OCC(=O)NC(C)c2ccc(F)cc2)cc1 (stereo unspecified) | 29.1%
Cc1ccc(C(=O)c2coc3ccc(O)c(CN(C)C)c23)cc1 | -7.39%
Cc1ccc(S(=O)(=O)NC2(C(F)(F)F)NC(=O)N(CCc3ccccc3)C2=O)cc1 (stereo unspecified) | -2.6%
O=C(/C=C/c1cccc(C(F)(F)F)c1)N1CCN(c2ccccn2)CC1 | 55% (active)
COc1ccc(-c2cc(C3CCN(c4ncccc4[N+](=O)[O-])CC3)[nH]n2)cc1 | 37.5% (active)
CCCNC(=O)C1(C)CCN(C(=O)c2ccc(F)cc2Cl)C1 (stereo unspecified) | -4.71%
CCCn1c(NC(=O)C23CC4CC(CC(O)(C4)C2)C3)nc2ccccc21 | -9.2%
CCCc1cc(=O)[nH]c(SCC(=O)N2CCN(S(=O)(=O)c3ccc(C)cc3C)CC2)n1 | -2.8%
N=C1C(=O)OCC1c1ccccc1NC(=O)CN1CCCCC1 (stereo unspecified) | -2.7%
O=C(NCCC1CCCCN1S(=O)(=O)c1ccc(Cl)cc1)C(=O)NCc1ccco1 (stereo unspecified) | 2.6%
CCOC(=O)C1CCN(C(=O)COc2cc(C)c(Br)c(C)c2)CC1 | 74.6% (active)
CCOC(=O)C1CCN(C(=O)COc2cccc3ccccc23)CC1 | 6.68%
COc1ccc(-c2nnn(Cc3nc(N)nc(N4CCCCC4)n3)n2)cc1 | 5.05%
CN1CCN(c2ccccc2NC(=O)COc2ccc(C3CCCCC3)cc2)CC1 | 22.8%
O=C(c1cc2cc(F)ccc2[nH]1)N1CCN(c2ccc(F)cc2)CC1 | 71.3% (active)
CCOC(=O)c1cccc(NC(=O)CN(c2ccc(C)cc2)S(=O)(=O)c2c(C)noc2C)c1 | 15.3%
CCN(CC)CCNc1nc(-c2ccc(OC(F)F)cc2)c(C)s1 | 7.54%
Cc1cccn2c(=O)c(/C=C(\C#N)S(=O)(=O)c3ccc(Cl)cc3)c(N3CCC(C(N)=O)CC3)nc12 | -5.33%
COC(=O)CC(=O)N1CCN(c2ccc(Cl)c(Cl)c2)CC1 | -5.75%
Nc1nc(SCC(=O)N2CCN(S(=O)(=O)c3ccc(Cl)cc3)CC2)n[nH]1 | -6.16%
